Compound activity from PubChem BioAssay.
Rows were chosen to be rich in hits. Some 7.3% of all compounds tested hit in one or more screens of this group.
VACV mCherry inh – vaccinia inhibition (mCherry reporter); Vaccinia virus mCherry reporter infection, fluorescence; Potency, µM (series often up to 36.5 µM), inactives show at the highest dose activity change, negative = inhibition, usual class: inhibitors; 0.63% of 310,000 active; calls by dose curve; tested in A549 cells; note: potency is the fitted concentration of half-maximal effect; nearly all actives have a fitted effect of over 35% in size
FMDV inh – antivirals against foot and mouth disease virus; FMDV antiviral cell-based qHTS; Potency, µM (titrated, usually from 57.9 µM), without a hit: top-dose activity change, negative = inhibition, hits mostly inhibitors; 1.2% of 410,000 active; AID 1159524; calls by dose curve; tested in HEK293T cells; note: read-out not given here; potency is the fitted concentration of half-maximal effect; nearly all actives have a fitted effect of over 45% in size
HCV inhibitor – inhibitors of hepatitis C virus infection | Huh7.5.1 HCVcc-Cre infection, luciferase reporter, 44 h | Potency, µM (titrated, usually from 41.8 µM), without a hit: at the highest dose activity change, negative = inhibition, most hits filed as inhibitors | 3.4% of 340,000 active; active = well fitted inhibition curve with a large enough effect; inconclusive = small, poorly fitted or top-dose-only effect, or another doubt; inactive = no such curve, though single readings can be large or run the other way; note: potency is the fitted concentration of half-maximal effect
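Seed cells (1,000/well) for 4 h; treat with compound and infect with HCVcc-Cre, moi about 0.5. Incubate 44 h, then detect luciferase activity.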
Vaccinia Venus – vaccinia inhibition (Venus reporter) | 0.46% of 330,000 active | Vaccinia virus Venus reporter expression, fluorescence | Potency, µM (doses to about 36.5 µM), for the others: at the top dose activity change, negative = inhibition, hits mostly inhibitors; calls by dose curve; tested in A549 cells; note: potency is the fitted concentration of half-maximal effect; nearly all actives have a fitted effect of over 30% in size
HCMV inh – human cytomegalovirus inhibition; 4.5% of 410,000 active; HFF cells, HCMV-luciferase reporter, 72 h; active compounds read low; activity change, negative = inhibition, % at 57.5 µM; in the data active = activity change below about -60%; inconclusive = no clear call, values can overlap the other calls; inactive = above about -39%
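Compounds were evaluated in HFFs infected with an HCMV luciferase reporter virus (MOI 1 PFU/cell). Luciferase in lysates collected 72 h post infection served as the replication measure.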
Numbers without * were called inactive; [ ] = dose if it differs, or a comment. % is set by controls: 0 for no effect and ±100 for the full control effect.

For COc1ccc(-c2nc3cnc(N4CCN(C)CC4)nc3n(Cc3cccc(OC)c3)c2=O)cc1 the results were FMDV inh 7%.
O=C(O)CCCCCn1c(O)c(C=C2N=c3ccccc3=N2)sc1=S was read as VACV mCherry inh -18%, FMDV inh -6%, HCV inhibitor 11%, Vaccinia Venus -20% and HCMV inh -80*.
Screening CCc1cc(=O)oc2c3c(cc(OCC(=O)NCCC(=O)O)c12)OC(C)(C)CC3 returned VACV mCherry inh -20%, FMDV inh -11%, HCV inhibitor -2%, Vaccinia Venus -12% and HCMV inh inconclusive.
O=C(NC1CC(=O)N(c2ccccc2)C1)c1ccc(S(=O)(=O)N2CCCC2)cc1 (configuration not stated) was read as VACV mCherry inh 3%[7.34 µM], FMDV inh -23%, Vaccinia Venus -7%[7.34 µM] and HCMV inh inconclusive.
For Cc1cccc(-c2cc3nc4c(c(NCc5ccco5)n3n2)CCCC4)c1 the results were VACV mCherry inh -16%, HCV inhibitor 7.1µM*, Vaccinia Venus -20% and HCMV inh 3.
Screening Cc1ccc2nc(-c3cc(-c4ccccc4)no3)cn2c1 returned VACV mCherry inh inactive, FMDV inh -48%, HCV inhibitor -2%, Vaccinia Venus -3% and HCMV inh 5.
Screening CC(=O)c1c(C)[nH]c(C(=O)COc2ccc3ccc(=O)oc3c2)c1C returned VACV mCherry inh -25%, FMDV inh 28µM*, HCV inhibitor 8.9µM*, Vaccinia Venus -24% and HCMV inh -10.
For CSc1ccccc1NC(=O)C1=CC(c2ccc3c(c2)OCO3)=NS(=O)(=O)N1C the results were VACV mCherry inh -4%, FMDV inh -3%, Vaccinia Venus -8% and HCMV inh -7.
For CN(C)S(=O)(=O)c1cc(NC(=O)CSc2nn(-c3ccc(Cl)cc3)c(=S)s2)ccc1Cl the results were VACV mCherry inh inconclusive, FMDV inh inconclusive, HCV inhibitor 6.3µM*, Vaccinia Venus inconclusive and HCMV inh -85*.
Cc1cccc(C(=O)Nc2cc3c(cc2N2CCCCC2)n(C)c(=O)c(=O)n3C)c1 was read as VACV mCherry inh -6%, FMDV inh -17%, Vaccinia Venus -2% and HCMV inh -6.
`Clc1ccc2c(c1)CNc1c(ncnc1N1CCOCC1)O2` gave FMDV inh inconclusive, HCV inhibitor inconclusive, Vaccinia Venus 10µM* and HCMV inh 4.
Cc1ccsc1/C=C/c1ccc2cccc(O)c2n1 was read as FMDV inh 0%, HCV inhibitor 13µM* and HCMV inh 105.
O=C1NC(=O)C2C3C=CC(C12)C1C(=O)NC(=O)C31 (configuration not stated) was read as HCMV inh 17.
`COc1ccc(Cl)cc1NC(=O)CCS(=O)(=O)c1nc(-c2cccs2)cc(C(F)(F)F)n1` gave VACV mCherry inh -22%, FMDV inh 32µM*, Vaccinia Venus -19% and HCMV inh -94*.
CCOc1ccc2c(c1)C(C)=CC(C)(C)N2S(=O)(=O)c1ccc(F)cc1 was read as FMDV inh -23%, HCV inhibitor inconclusive and HCMV inh -33.
For Cc1nc(N2CCCCCC2)c2ccccc2n1 the results were FMDV inh -30%, HCV inhibitor 10µM* and HCMV inh inconclusive.
For Cc1ccc(-c2noc(C(C)NC(=O)c3ccco3)n2)cc1 (configuration not stated) the results were VACV mCherry inh -5%, FMDV inh -20%, Vaccinia Venus -3% and HCMV inh -23.
`NC(=S)N/N=C1\CC(n2nnn(-c3cccc(Cl)c3)c2=S)C2COC1O2` (configuration not stated) gave VACV mCherry inh 11µM*, FMDV inh -20%, HCV inhibitor -3%, Vaccinia Venus inconclusive and HCMV inh -24.
Screening O=C(NCC(NS(=O)(=O)OCC(Cl)(Cl)Cl)c1ccccc1)C(F)(F)F (configuration not stated) returned VACV mCherry inh -14%, FMDV inh -8%, HCV inhibitor -17%, Vaccinia Venus inconclusive and HCMV inh -74*.
C[C@]12CC[C@@H]3c4cc(O)c(O)cc4CC[C@H]3[C@@H]1CC[C@@H]2O was read as VACV mCherry inh -9%, FMDV inh -4%, HCV inhibitor 13µM*, Vaccinia Venus -25% and HCMV inh -14.
Screening COCCN(C(=O)CC(C)(C)C)c1nnc(-c2cccnc2)s1 returned VACV mCherry inh inactive, FMDV inh -9%, HCV inhibitor 10%, Vaccinia Venus -8% and HCMV inh -13.
Cc1ccc(Cn2nnc3c(=O)n(CC(=O)N4CCN(c5ccccc5)CC4)cnc32)cc1 was read as VACV mCherry inh -8%, HCV inhibitor -30%, Vaccinia Venus -15% and HCMV inh -65*.
For COc1cc(CN2CCCC(n3cc(C(=O)N4CCCCC4)nn3)C2)cc(OC)c1 (configuration not stated) the results were VACV mCherry inh -26%, FMDV inh -11% and Vaccinia Venus -28%.
Screening NC(=O)c1cc2c3ccccc3ccn2c1-c1ccccc1 returned FMDV inh 29%, HCV inhibitor 4% and HCMV inh -99*.
For O=[N+]([O-])c1cnc(Nc2ccc(Cl)cn2)c([N+](=O)[O-])c1 the results were VACV mCherry inh inconclusive, FMDV inh -26%, HCV inhibitor 11µM*, Vaccinia Venus 2% and HCMV inh 3.
Screening COc1ccc2c(C)c(CCC(=O)NCc3ccc(C)cc3)c(=O)oc2c1 returned VACV mCherry inh -11%, FMDV inh -20%, Vaccinia Venus 1% and HCMV inh -9.
For Cc1c(C(=O)Nc2ccccc2)c2ccc(C(F)(F)F)cc2n1O the results were VACV mCherry inh -7%[7.34 µM], FMDV inh inconclusive, HCV inhibitor inconclusive, Vaccinia Venus -4%[7.34 µM] and HCMV inh -95*.
Screening Cc1ccc(N2CC3=C(C2=O)C(c2ccc(Br)cc2)NC(=O)N3C)cc1 (configuration not stated) returned VACV mCherry inh -11%, FMDV inh 0%, Vaccinia Venus 4% and HCMV inh -7.
For C#CCOCCOCCOCCNc1nc(N2CCN(C(=O)CCCCCCCCCCNC(=O)[C@H]([C@@H](C)CC)n3cc(CCCCCN)nn3)CC2)nc(N2CCN(C(=O)CCCCCCCCCCNC(=O)[C@@H]([C@H](C)O)n3cc(C)nn3)CC2)n1 the results were VACV mCherry inh inconclusive, FMDV inh inconclusive, HCV inhibitor 16% and Vaccinia Venus 11µM*.
For CCn1c(C)nc2cc(NS(=O)(=O)c3ccccc3)cc(C(=O)N3C[C@@H](C)O[C@@H](C)C3)c21 the results were VACV mCherry inh inactive, FMDV inh -5% and Vaccinia Venus -10%.
`C/C(=N\Nc1ccc([N+](=O)[O-])cc1)c1ccc(-n2nncc2C)cc1` gave VACV mCherry inh inconclusive, FMDV inh -10%, HCV inhibitor inconclusive, Vaccinia Venus inconclusive and HCMV inh -66*.
`NC(Cc1cc(I)c(Oc2cc(I)c(O)c(I)c2)c(I)c1)C(=O)O` (configuration not stated) gave VACV mCherry inh -17%, FMDV inh -12% and Vaccinia Venus -10%.
`CC1=C(c2ccc(Cl)cc2)S(=O)(=O)NC1=NCCCN1CCN(c2cc(C)ccc2C)CC1` gave VACV mCherry inh 10µM*, FMDV inh inconclusive, Vaccinia Venus 11µM* and HCMV inh -100*.
`O=CN1CCCN(C(=O)c2cc(NC(=O)c3ccccc3)cc3ncn(C4CCCC4)c23)CC1` gave VACV mCherry inh -11%, FMDV inh 5% and Vaccinia Venus -3%.
